Several values for one entry are separate records, joined by “and”; a condition that tells them apart may be missing. Equal values may be shown once. About 79,000 compounds went through this panel and 15% of them were active in at least one assay; those are over-represented in the sample as a whole. Unmarked numbers belong to inactive results. Activity calls are given as the source filed them. Cut-off read from the data, not from the text of the source: active = growth inhibition above about 70%; inactive = the rest.
Test: NCI Yeast Anticancer Drug Screen. Data for the bub3 strain (AID 167)
Conditions: S. cerevisiae bub3 mutant strain, stronger effect = higher value
Procedure: Growth inhibition of yeast strains with defined genetic alterations is measured as a screen for potential anti-cancer activity. Selected strains with alterations in DNA damage repair or cell cycle control were exposed to compounds and growth inhibition was measured relative to vehicle treated controls. The strain used in this assay is bub3

[1] = at 5.0 µM (retest, dose inferred, filed as 0.5)
[2] = at 50.0 µM (retest, dose inferred, filed as 5.0)

Compound | growth inhibition [1] | growth inhibition [2] | growth inhibition (at 50.0 µM)
CC(C)(C)N/N=C(/Cc1nc2c3c(ccc2[nH]c1=O)C(=O)c1ccccc1C3=O)C(=O)NC1=C(Cl)C(=O)c2ccccc2C1=O | 13% | 83% (active) | 67.1%
CCOc1cc(F)c([N+](=O)[O-])cc1[N+](=O)[O-] | 91% (active) | 99% (active) | 99% (active)
O=C1C=CC(=O)N1c1ccccc1 | 99% (active) | 99% (active) | 99.2% (active)
COc1cccc(NC(=O)C(C#N)=C(SC)SC)c1 | 42% | 95% (active) | 91.2% (active)
C(CCc1nn[nH]n1)CCC1CCCCC1 | 11% | 98% (active) | –
COC(=O)Nc1nc2ccc(C3(c4ccc(F)cc4)OCCO3)cc2[nH]1 | 22% | 72% (active) | 84.1% (active)
CC1(C)CCCC2=C1C(=O)N(SC(Cl)(Cl)Cl)C2=O | 100% (active) | 99% (active) | 89.9% (active)
O=C1/C(=C/c2ccccn2)CCc2ccccc21 | -8% | 98% (active) | 89.4% (active)
CC(C)(C)C(=O)CC(c1ccccc1)c1ccccc1 | 10% | 22% | –
Nc1nc2ncc(CNc3ccc(C(=O)NC(CCC(=O)NC(CCC(=O)NC(CCC(=O)NC(CCC(=O)NC(CCC(=O)O)C(=O)O)C(=O)O)C(=O)O)C(=O)O)C(=O)O)cc3)nc2c(=O)[nH]1 (stereo unspecified) | -5% | -2% | -19.5%
O=C(c1ccccc1)N(CCCl)C(=O)N(CCCl)C(=O)c1ccccc1 | 23% | 64% | –
S=C(S)OCN1CCOCC1 | 55% | 27% | 98.8% (active)
O=C(c1ccccc1)C(Br)C(Br)c1ccccc1 (stereo unspecified) | 22% | 97% (active) | 98.8% (active)
CC(CCC(=O)O)C(=O)O (stereo unspecified) | – | – | 4.95% and 11.3%
O=C(O)CCC(C(=O)O)N1C(=O)c2ccccc2C1=O (stereo unspecified) | – | – | 3.75% and -48.2%
CCOC(=O)C(c1ccccc1)c1cccc(C(C(=O)OCC)c2ccccc2)n1 (stereo unspecified) | – | – | 1.8% and -3.6%
COC(=O)C1OC(O[C@H]2CC[C@]3(C)[C@H]4CC=C5[C@@H]6CC(C)(C)CC[C@]6(C(=O)OC6OCC(O)C(O)C6OC6OC(C)C(OC7OCC(O)C(OC8OCC(O)C(O)C8O)C7O)C(OC7OCC(O)C(O)C7O)C6O)CC[C@@]5(C)[C@]4(C)CC[C@H]3C2(C)C)C(O)C(OC2OCC(O)C(O)C2O)C1O (stereo partly specified) | – | – | 30.2% and 22.7%
CC1C2C=CC(C2)C1C(=O)O (stereo unspecified) | – | – | 7.8% and -1.95%

From PubChem BioAssay (NCI)
